Source: PubChem BioAssay (NCI)
This is part of a sample that, as a whole, favours compounds with a hit. Of some 83,000 tested, about 20% had one in any assay.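 The test compound was applied at a single concentration to cells in 96-well plates for 48 hours, and percent growth was recorded.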 Values without a mark were called inactive. Active and inactive are the calls of the source.

System: OVCAR-5 ovarian
Experiment: NCI-60 one-dose screen, 48 h (100 = growth as untreated, 0 = no growth, -100 = all killed)
Details: 10 µM unless noted
Description: Growth inhibition of the OVCAR-5 human tumor cell line is measured as a screen for anti-cancer activity. Cells are grown in 96 well plates and exposed to the test compound for 48 hours. Compounds are tested at a single concentration, which is 10^-5 M for most compounds. The reported endpoint is percent growth (GI% or GIPRCNT), where numbers from 0 - 100% represent growth inhibition, and numbers from -100% - 0 represent cell death. For example, a value of 40 represents 60% growth inhibition. A value of 0 means no net growth occurred over the course of the experiment. A value of -40 indicates 40% of cells at the beginning of the experiment died by the end of the experiment. A value of -100 means all cells are dead at the end of the experiment.
NCI-60 Human Tumor Cell Lines Screen was performed using the standard one-dose NCI protocol, which is described in more detail at https://dtp.cancer.gov/discovery_development/nci-60/default.htm.
Compounds with GIPRCNT values below 10 were considered active. Activity score was based on GIPRCNT using the following formula: […]
Score is 0 for GIPRCNT values of 100 or above, 50 for GIPRCNT values of 0, and 100 for GIPRCNT values of -100.

SMILES | growth
COc1ccc(/C=C2\SC(=Nc3cc(C)[nH]n3)NC2=O)cc1 | 90.3%
Cc1c(Nc2nnc(SCC(=O)Nc3sc4c(c3C#N)CCCC4)s2)c(=O)n(-c2ccccc2)n1C | 114%
CC(C)(C)Nc1nc2c(OCCc3ccccc3)cccn2c1-c1ccc(O)cc1 | 70.2%
O=C(NNc1nc2cc(F)ccc2n2c(CN3CC4(COC4)C3)ccc12)c1cnccn1 | 38.1%
Fc1ccc(-c2cc3nc(C(Cl)Cl)nc(-c4ccccc4)n3n2)cc1 | -20.3% (active)
COc1cc(-c2nc3ccc(-c4nnc(SCC(=O)Nc5ccc(C(=O)/C=C/c6ccc(Cl)cc6)cc5)o4)cc3[nH]2)cc(OC)c1OC | 99.2%
CC(C)(C)Nc1nc2c(OCCc3ccccc3)cccn2c1-c1cccc(F)c1 | 14.2%
Cn1cc(-c2cc(N)n3nc(-c4cn(C)c5ccc(Cl)cc45)cc3n2)c2cc(Cl)ccc21 | 107%
CN(C)c1ccc(/C=C2\Cc3c(F)ccc(Br)c3C2=O)cc1 | 107%
O=C(N/N=C/c1ccco1)c1[nH]c2ccc(Br)cc2c1-c1ccccc1 | 36.7%
Cn1cc(-c2cc(N)n3nc(-c4cn(C)c5ccc(F)cc45)cc3n2)c2cc(F)ccc21 | 88.5%
CC1=C(C)C(=O)C(Nc2cccc(C(F)(F)F)c2)=C(Cl)C1=O | 100%
CCC/C=C/C=C/C(=O)N[C@@H](Cc1cc(F)cc(F)c1)C(=O)N[C@@H]1C(=O)N2CCC[C@H]2C(=O)N2CCCC[C@H]2C(=O)N[C@@H](C)C(=O)N2C[C@H](C)C[C@H]2C(=O)O[C@H]1C | 24.6%
O=C(CCN1C(=O)/C(=C/c2ccccc2)SC1=S)N1CCOCC1 | 94.8%
COc1ccc(N/N=C/c2c(-c3ccc(S(C)(=O)=O)cc3)nc3ccccn23)cc1 | 67.4%
C=CCn1c(SCC(=O)c2ccc(Br)cc2)nnc1-c1c[nH]c2ccccc12 | 96.8%
COc1ccc(C(=O)/C=C/c2ccc(Oc3nc(NCCO)nc(N4CCOCC4)n3)c(OC)c2)cc1 | 99.9%
COc1ccc(/C=C2\SC(=Nc3cc(C)on3)NC2=O)cc1 | 97.6%
O=[N+]([O-])c1ccc(O)c2ncccc12 | 40.1%
CS(=O)(=O)Nc1ccc(-c2nn(-c3ccc(S(C)(=O)=O)cc3)cc2/C=C/C(=O)c2ccc(NC(=O)CO[N+](=O)[O-])cc2)cc1 | 103%

SMILES | growth
C=C1CC[C@H]2[C@@](C)(CCC3OC(c4ccc(OCc5cn(C6CC(OC(C)=O)C(OC(C)=O)C(COC(C)=O)O6)nn5)cc4)OC[C@]32C)[C@@H]1/C=C/C1=CCOC1=O (stereo not given in full) | 97.4%
N#Cc1c(-c2ccc(F)cc2)nc2c(C#N)c(Nc3ccccc3)nn2c1N | 98.9%
O=C(CSc1nc2sc3c(c2c(=O)n1-c1ccc(Cl)cc1)CCCC3)NNC(=O)Nc1ccc(Cl)c(C(F)(F)F)c1 | 49.4%
COc1ccc(/C=N/Nc2ccnc3cc(Cl)ccc23)cc1Cl | -71.9% (active)
O=C1[C@H]2Cc3c([nH]c4ccccc34)[C@@H](c3ccc(Br)cc3)N2C(=O)CN1C1CCN(Cc2ccccc2)CC1 | 65%
O=C1NC(=C(Cl)Cl)/C(=N/S(=O)(=O)N2CCCCC2CC2(C(F)(F)F)N=N2)N1 (stereo not given) | 91.1%
CCOC(=O)c1c(NC(=O)c2cccc(C(F)(F)F)c2)sc2cc(O)ccc12 | 98.4%
O=C(CSc1nc2sc3c(c2c(=O)n1-c1ccc(Cl)cc1)CCCC3)N/N=C/c1ccc(F)cc1 | 106%
COc1ccc(-c2cc(C(=O)N=Nc3c(O)[nH]c4ccccc34)c3ccccc3n2)cc1OC | 91%
O=C1Nc2cc(Cl)ccc2/C1=C\c1ccc(OCc2ccc(Br)cc2F)cc1 | 6.67% (active)
O=C(CSc1nccc(=O)[nH]1)Nc1ccc(-c2nc3ccccc3[nH]2)cc1 | 109%
COc1cccc(OC)c1-c1nnn(C)c1C(=S)N1CCN(c2ccc([N+](=O)[O-])cc2Cl)CC1 | 91.6%
CC(O)C(NC(=O)C1CCCN1C(=O)CNC(=O)C1CC(=O)NCC(=O)NC(Cc2c[nH]c3ccccc23)C(=O)NC(Cc2ccc(O)cc2)C(=O)NCC(=O)NC(CO)C(=O)NC(CCC(N)=O)C(=O)NC(Cc2c[nH]c3ccccc23)C(=O)N1)C(=O)NCC(=O)NC(CCC(N)=O)C(=O)NC(CCCNC(=N)N)C(=O)NC(CC(=O)O)C(=O)O (stereo not given) | 110%
O=C1Nc2ccc(Cl)cc2/C1=C/c1ccc(OCC(=O)c2ccc(Br)cc2)cc1 | 93.2%
Cc1c(NC(=O)CSc2nc3sc4c(c3c(=O)n2-c2ccc(Cl)cc2)CCCC4)c(=O)n(-c2ccccc2)n1C | 99.6%
Cc1cc2nc3c4cc(Cl)ccc4n(CC(=O)NCCN(C)C)c3nc2cc1C | -16.7% (active)
CNC(=O)c1cc(-c2ccc(NC(=O)Nc3ccc(N4CCN(C)CC4)c(C(F)(F)F)c3)cc2)nc2cccnc12 | -88.6% (active)
C/C(=C(/c1ccc(Cl)cc1)c1ccc(OCCN)cc1)c1ccc(C)cc1 | 101%
COc1cccc(N2CCN(c3ncnc4c3[nH]c3ccc(F)cc34)C[C@@H]2C)c1 | 0.0989% (active)
O=c1[nH]c2ccc(Cl)cc2cc1CSc1ccccc1Nc1nccc(-c2ccc(Cl)cc2)n1 | 114%
